# PubChem BioAssay (EPA / NIEHS)
# Results filed as inconclusive are left out. Active and inactive are the calls of the source. Rule for the calls: active = hit-call score of the fitted dose curve at least 0.9, where 1 is the maximum; inconclusive = response in the unintended direction; inactive = score below 0.9.
# Experiments:
# [1] = target: human Elastase, ELANE (gene 1991) (UniProt P08246); assay: NVS_ENZ_hElastase: NovaScreen (NVS) Enzymatic Assay for human Elastase (AID 2283153)
# Outline: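 Concentration-response to 50 uM max, run singly for chemicals passing a threshold (e.g., 30% inhibition) in a duplicate 25 uM single-point screen. Neutrophil-derived human elastase, absorbance read-out of enzyme activity at 1.5 h; DMSO baseline.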
# [2] = target: human Insulin Receptor (InsR), INSR (gene 3643) (UniProt P06213); assay: NVS_ENZ_hInsR: NovaScreen (NVS) Enzymatic Assay for human Insulin Receptor (InsR) (AID 2283168)
# Outline: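 Cell-free enzyme assay read 1 h post-dose by fluorescence after substrate/product mobility-shift separation. Duplicate 25 uM primary screen, then singleton concentration-response up to 50 uM for compounds passing threshold; loss of signal vs DMSO.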
# [3] = target: human Esterase Plasma (ES), BCHE (gene 590) (UniProt P06276); assay: NVS_ENZ_hES: NovaScreen (NVS) Enzymatic Assay for human Esterase Plasma (ES) (AID 2283157)
# Outline: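 Human plasma-derived enzyme, cell-free, colorimetric readout at 0.25 h. Primary screen 25 uM in duplicate; hits (e.g. ≥30% inhibition) rerun singleton up to 50 uM. DMSO = negative control/baseline.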
# [4] = target: human Matrix Metalloproteinase-7 (MMP7), MMP7 (gene 4316) (UniProt P09237); assay: NVS_ENZ_hMMP7: NovaScreen (NVS) Enzymatic Assay for human Matrix Metalloproteinase-7 (MMP7) (AID 2283183)
# Outline: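 Compounds first tested at 25 uM in duplicate, then at up to 50 uM in concentration series if active. Protease activity measured by fluorescence intensity 1 h after dosing, with fitting relative to DMSO.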
# [5] = target: human Matrix Metalloproteinase-2 (MMP2), MMP2 (gene 4313) (UniProt P08253); assay: NVS_ENZ_hMMP2: NovaScreen (NVS) Enzymatic Assay for human Matrix Metalloproteinase-2 (MMP2) (AID 2283184)
# Outline: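 Compounds first screened in duplicate at a single 25 uM, with actives followed up in concentration series. Recombinant human MMP2 cleaves a fluorogenic substrate; fluorescence taken at 1 h, inhibition fitted relative to DMSO.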
# [6] = target: human Ephrin type-A Receptor 1 (EphA1), EPHA1 (gene 2041) (UniProt P21709); assay: NVS_ENZ_hEphA1: NovaScreen (NVS) Enzymatic Assay for human Ephrin type-A Receptor 1 (EphA1) (AID 2283158);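 note: activity is signal loss versus DMSO meaning EphA1 kinase inhibition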
# Outline: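 Cell-free enzymatic assay with recombinant EphA1 and fluorescent substrate; product separated by electrophoretic mobility shift, fluorescence intensity read 1 hour after dosing. Loss of signal versus DMSO baseline; primary duplicate screen at 25 uM, actives followed to 50 uM top concentration.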
# [7] = target: human FYN Proto-Oncogene, Src family Tyrosine Kinase (Fyn), FYN (gene 2534) (UniProt P06241); assay: NVS_ENZ_hFyn: NovaScreen (NVS) Enzymatic Assay for human FYN Proto-Oncogene, Src family Tyrosine Kinase (Fyn) (AID 2283161)
# Outline: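 Cell-free kinase activity read by fluorescence after mobility-shift separation of substrate and product, 1 h post-dose. Initial single concentration 25 uM in duplicate, then concentration-response follow-up; DMSO baseline.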
# [8] = target: Histone deacetylase 3 (Homo sapiens) (UniProt O15379); assay: NVS_ENZ_hHDAC3: NovaScreen (NVS) Enzymatic Assay for human Histone Deacetylase 3 (HDAC3) (AID 2283163)
# Outline: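 Cell-free enzyme format: loss of fluorescent product after mobility-shift separation, 1 h incubation, recombinant human HDAC3. Single 25 uM duplicate screen first, then concentration series to a 50 uM top for hits; DMSO as baseline.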
# [9] = target: human LYN Proto-Oncogene, Src family Tyrosine Kinase (LynA), LYN (gene 4067) (UniProt P07948); assay: NVS_ENZ_hLynA: NovaScreen (NVS) Enzymatic Assay for human LYN Proto-Oncogene, Src family Tyrosine Kinase (LynA) (AID 2283173)
# Outline: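 Recombinant kinase with fluorescent substrate; product separated from substrate by electrophoretic mobility shift and read 1 h after dosing. Duplicate screen at 25 uM, then concentration-response up to 50 uM; activity scored as signal loss against DMSO.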
# [10] = target: Glycogen synthase kinase-3 beta (Homo sapiens) (UniProt P49841); assay: NVS_ENZ_hGSK3b: NovaScreen (NVS) Enzymatic Assay for human Glycogen Synthase Kinase-3 beta (GSK3b) (AID 2283165)
# Outline: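 Recombinant enzyme with specific fluorescent substrate, 1 h, product separated by electrophoretic mobility shift. Primary duplicate screen at 25 uM; actives (e.g. 30% inhibition) followed in singleton concentration-response to 50 uM. Signal loss fitted versus DMSO.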
# [11] = target: human Janus Kinase 2 (Jak2), JAK2 (gene 3717) (UniProt O60674); assay: NVS_ENZ_hJak2: NovaScreen (NVS) Enzymatic Assay for human Janus Kinase 2 (Jak2) (AID 2283169)
# Outline: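 Single-point duplicate screen at 25 uM, with hits run in concentration series to a 50 uM top dose. Substrate-product separation by mobility shift with fluorescence detection, 1 h post-dosing; DMSO baseline.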
# [12] = target: Mitogen-activated protein kinase 3 (Homo sapiens) (UniProt P27361); assay: NVS_ENZ_hMAPK3: NovaScreen (NVS) Enzymatic Assay for human Mitogen-Activated Protein Kinase 3 (MAPK 3) (AID 2283177)
# Outline: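 Chemicals were first tested in duplicate at 25 uM, with hits re-run as concentration series (max 50 uM). Recombinant enzyme activity, measured 1 h post-dose in a cell-free format, was read by fluorescence/mobility shift relative to DMSO.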
# [13] = target: human Mitogen- and Stress-activated Protein Kinase-1 (Msk1), RPS6KA5 (gene 9252) (UniProt O75582); assay: NVS_ENZ_hMsk1: NovaScreen (NVS) Enzymatic Assay for human Mitogen- and Stress-activated Protein Kinase-1 (Msk1) (AID 2283187)
# Outline: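 Chemicals first run in duplicate at 25 uM, with actives followed up in singleton concentration series to 50 uM maximum. Enzyme activity came from substrate/product mobility-shift separation with fluorescence detection after 1 h incubation of the recombinant protein.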
# [14] = target: cAMP-dependent protein kinase catalytic subunit alpha (Homo sapiens) (UniProt P17612); assay: NVS_ENZ_hPKA: NovaScreen (NVS) Enzymatic Assay for human Protein Kinase A (PKA) (AID 2283192)
# Outline: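 Cell-free kinase activity read by fluorescence after mobility-shift separation of substrate and product, 1 h post-dosing. Single-concentration duplicate screen (25 uM) preceded singleton concentration series (top 50 uM); loss of signal versus DMSO.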
# [15] = target: human Phosphodiesterase 5 (PDE5), PDE5A (gene 8654) (UniProt O76074); assay: NVS_ENZ_hPDE5: NovaScreen (NVS) Enzymatic Assay for human Phosphodiesterase 5 (PDE5) (AID 2283194)
# Outline: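 Screening began in duplicate at 25 uM, with actives taken into concentration-response. Enzyme activity of recombinant PDE5 toward its substrate was measured at 1 h by fluorescence mobility-shift detection, relative to DMSO controls.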
# [16] = target: Collagenase 3 (Homo sapiens) (UniProt P45452); assay: NVS_ENZ_hMMP13: NovaScreen (NVS) Enzymatic Assay for human Matrix Metalloproteinase-13 (MMP13) (AID 2283182)
# Outline: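 Recombinant MMP13 cleaving fluorescent substrate, cell-free, measured 1 h after dosing. Primary duplicate screen at 25 uM; actives tested in concentration-response up to 50 uM; loss of signal relative to DMSO.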
# [17] = target: human Matrix Metalloproteinase-3 (MMP3), MMP3 (gene 4314) (UniProt P08254); assay: NVS_ENZ_hMMP3: NovaScreen (NVS) Enzymatic Assay for human Matrix Metalloproteinase-3 (MMP3) (AID 2283185)
# Outline: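 Fluorescent substrate turnover by recombinant MMP3 read after 1 h, signal loss scored against DMSO. Compounds first run in duplicate at 25 uM single dose, then actives confirmed by concentration series.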
# [18] = target: human MAP Kinase-Activated Protein Kinase 2 (MAPKAPK2), MAPKAPK2 (gene 9261) (UniProt P49137); assay: NVS_ENZ_hMAPKAPK2: NovaScreen (NVS) Enzymatic Assay for human MAP Kinase-Activated Protein Kinase 2 (MAPKAPK2) (AID 2283178)
# Outline: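 Chemicals screened in duplicate at 25 uM, then to 50 uM top concentration in concentration-response, against recombinant human MAPKAPK2; substrate conversion read 1 hr post-dosing by fluorescence after electrophoretic mobility-shift separation, loss-of-signal relative to DMSO.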
# [19] = target: human c-Jun N-terminal Kinases (JNK2), MAPK9 (gene 5601) (UniProt P45984); assay: NVS_ENZ_hJNK2: NovaScreen (NVS) Enzymatic Assay for human c-Jun N-terminal Kinases (JNK2) (AID 2283171)
# Outline: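 Chemicals first tested in duplicate at 25 uM, then in singleton concentration series up to 50 uM, against extracted JNK2 enzyme. Activity loss read by fluorescence with mobility-shift separation 1 h post-dose; DMSO baseline.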
# Chain of Histone deacetylase 3 (Homo sapiens) (O15379 whole entry, looked up): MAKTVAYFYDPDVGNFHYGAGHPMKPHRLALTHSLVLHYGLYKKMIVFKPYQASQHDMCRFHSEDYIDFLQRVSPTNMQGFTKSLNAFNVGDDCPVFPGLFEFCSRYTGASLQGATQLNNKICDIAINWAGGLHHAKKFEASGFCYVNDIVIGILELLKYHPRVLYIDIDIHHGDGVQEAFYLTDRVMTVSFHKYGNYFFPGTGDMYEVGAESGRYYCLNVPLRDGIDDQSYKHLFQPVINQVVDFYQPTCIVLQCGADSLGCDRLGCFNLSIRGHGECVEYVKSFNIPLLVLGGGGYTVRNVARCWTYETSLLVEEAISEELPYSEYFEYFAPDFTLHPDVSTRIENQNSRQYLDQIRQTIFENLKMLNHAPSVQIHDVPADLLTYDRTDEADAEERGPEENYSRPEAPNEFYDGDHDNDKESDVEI
# Chain of Mitogen-activated protein kinase 3 (Homo sapiens) (P27361 whole entry, looked up): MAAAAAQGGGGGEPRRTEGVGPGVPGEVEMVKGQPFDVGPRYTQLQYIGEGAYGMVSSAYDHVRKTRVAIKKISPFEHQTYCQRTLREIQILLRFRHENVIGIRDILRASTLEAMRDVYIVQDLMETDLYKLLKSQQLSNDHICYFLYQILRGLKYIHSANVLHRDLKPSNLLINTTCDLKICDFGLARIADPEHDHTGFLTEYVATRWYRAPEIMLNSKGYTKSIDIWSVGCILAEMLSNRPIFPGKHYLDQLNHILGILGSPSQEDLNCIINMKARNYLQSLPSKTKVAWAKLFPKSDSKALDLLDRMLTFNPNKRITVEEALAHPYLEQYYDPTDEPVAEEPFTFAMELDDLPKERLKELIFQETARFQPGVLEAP
# Chain of human Elastase, ELANE (gene 1991) (P08246 whole entry, looked up): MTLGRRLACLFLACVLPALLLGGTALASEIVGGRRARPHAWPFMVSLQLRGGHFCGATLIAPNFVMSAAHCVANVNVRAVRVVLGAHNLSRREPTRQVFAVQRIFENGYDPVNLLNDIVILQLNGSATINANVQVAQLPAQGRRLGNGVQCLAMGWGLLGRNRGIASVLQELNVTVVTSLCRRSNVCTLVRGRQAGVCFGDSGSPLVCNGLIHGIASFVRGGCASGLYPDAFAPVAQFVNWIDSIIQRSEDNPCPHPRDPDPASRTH
# Chain of human Ephrin type-A Receptor 1 (EphA1), EPHA1 (gene 2041) (P21709 whole entry, looked up): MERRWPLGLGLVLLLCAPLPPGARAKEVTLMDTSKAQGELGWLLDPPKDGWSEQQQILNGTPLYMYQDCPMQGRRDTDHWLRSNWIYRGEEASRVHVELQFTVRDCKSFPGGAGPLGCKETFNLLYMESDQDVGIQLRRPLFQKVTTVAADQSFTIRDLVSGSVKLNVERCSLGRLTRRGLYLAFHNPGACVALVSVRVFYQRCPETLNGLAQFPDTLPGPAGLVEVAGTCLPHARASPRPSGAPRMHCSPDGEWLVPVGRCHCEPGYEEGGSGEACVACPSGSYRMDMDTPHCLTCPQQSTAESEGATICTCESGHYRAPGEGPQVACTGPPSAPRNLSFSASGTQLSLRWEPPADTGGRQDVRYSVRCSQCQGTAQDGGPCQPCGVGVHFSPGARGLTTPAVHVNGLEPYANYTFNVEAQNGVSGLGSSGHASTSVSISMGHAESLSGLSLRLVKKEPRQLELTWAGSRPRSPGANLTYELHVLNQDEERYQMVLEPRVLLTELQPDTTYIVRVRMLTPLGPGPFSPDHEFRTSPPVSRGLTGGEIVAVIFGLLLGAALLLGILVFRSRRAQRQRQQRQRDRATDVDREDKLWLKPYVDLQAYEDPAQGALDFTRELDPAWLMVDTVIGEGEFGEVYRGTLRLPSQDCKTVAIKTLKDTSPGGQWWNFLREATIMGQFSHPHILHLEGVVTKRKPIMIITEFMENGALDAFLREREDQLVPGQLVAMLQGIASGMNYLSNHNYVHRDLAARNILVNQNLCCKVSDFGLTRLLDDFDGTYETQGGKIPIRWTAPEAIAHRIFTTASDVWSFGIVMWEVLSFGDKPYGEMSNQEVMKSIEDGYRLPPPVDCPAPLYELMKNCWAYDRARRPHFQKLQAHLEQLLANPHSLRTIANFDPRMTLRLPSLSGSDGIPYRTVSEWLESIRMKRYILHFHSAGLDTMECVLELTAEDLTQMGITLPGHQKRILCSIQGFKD
# Chain of human Esterase Plasma (ES), BCHE (gene 590) (P06276 whole entry, looked up): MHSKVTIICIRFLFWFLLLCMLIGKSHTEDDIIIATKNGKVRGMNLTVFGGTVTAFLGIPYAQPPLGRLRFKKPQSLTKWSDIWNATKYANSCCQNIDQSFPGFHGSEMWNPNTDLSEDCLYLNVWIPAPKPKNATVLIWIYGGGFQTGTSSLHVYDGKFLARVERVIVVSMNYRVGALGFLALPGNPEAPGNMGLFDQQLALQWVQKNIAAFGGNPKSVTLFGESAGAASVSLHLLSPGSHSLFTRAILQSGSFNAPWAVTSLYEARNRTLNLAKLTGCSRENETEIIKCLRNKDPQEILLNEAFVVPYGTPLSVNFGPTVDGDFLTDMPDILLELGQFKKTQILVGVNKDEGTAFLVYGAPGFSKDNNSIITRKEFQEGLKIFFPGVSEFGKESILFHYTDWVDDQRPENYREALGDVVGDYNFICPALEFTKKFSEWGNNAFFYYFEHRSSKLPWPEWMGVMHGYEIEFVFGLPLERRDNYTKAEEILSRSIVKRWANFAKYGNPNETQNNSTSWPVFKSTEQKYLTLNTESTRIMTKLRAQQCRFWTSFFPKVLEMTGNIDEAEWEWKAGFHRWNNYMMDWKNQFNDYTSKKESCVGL
# Chain of human Matrix Metalloproteinase-3 (MMP3), MMP3 (gene 4314) (P08254 whole entry, looked up): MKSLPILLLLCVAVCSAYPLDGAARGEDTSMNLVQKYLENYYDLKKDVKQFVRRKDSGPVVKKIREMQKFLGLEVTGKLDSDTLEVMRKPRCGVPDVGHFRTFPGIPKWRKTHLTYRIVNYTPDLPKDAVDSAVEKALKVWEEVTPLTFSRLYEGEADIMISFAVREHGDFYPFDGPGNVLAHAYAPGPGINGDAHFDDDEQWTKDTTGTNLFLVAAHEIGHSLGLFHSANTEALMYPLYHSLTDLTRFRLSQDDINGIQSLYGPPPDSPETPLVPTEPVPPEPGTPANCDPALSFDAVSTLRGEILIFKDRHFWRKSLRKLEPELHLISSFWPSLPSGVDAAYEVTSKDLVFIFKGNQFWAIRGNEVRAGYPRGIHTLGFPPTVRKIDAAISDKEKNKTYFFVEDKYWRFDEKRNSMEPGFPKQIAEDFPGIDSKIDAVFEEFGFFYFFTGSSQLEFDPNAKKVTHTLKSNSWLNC
# Chain of human Matrix Metalloproteinase-7 (MMP7), MMP7 (gene 4316) (P09237 whole entry, looked up): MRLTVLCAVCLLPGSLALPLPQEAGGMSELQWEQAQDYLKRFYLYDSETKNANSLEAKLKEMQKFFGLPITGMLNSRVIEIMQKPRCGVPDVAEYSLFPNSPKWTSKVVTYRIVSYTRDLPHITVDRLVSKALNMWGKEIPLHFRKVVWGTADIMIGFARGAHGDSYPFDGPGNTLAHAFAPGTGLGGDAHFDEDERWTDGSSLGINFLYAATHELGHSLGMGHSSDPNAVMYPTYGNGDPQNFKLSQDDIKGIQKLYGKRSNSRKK
# Chain of human Mitogen- and Stress-activated Protein Kinase-1 (Msk1), RPS6KA5 (gene 9252) (O75582 whole entry, looked up): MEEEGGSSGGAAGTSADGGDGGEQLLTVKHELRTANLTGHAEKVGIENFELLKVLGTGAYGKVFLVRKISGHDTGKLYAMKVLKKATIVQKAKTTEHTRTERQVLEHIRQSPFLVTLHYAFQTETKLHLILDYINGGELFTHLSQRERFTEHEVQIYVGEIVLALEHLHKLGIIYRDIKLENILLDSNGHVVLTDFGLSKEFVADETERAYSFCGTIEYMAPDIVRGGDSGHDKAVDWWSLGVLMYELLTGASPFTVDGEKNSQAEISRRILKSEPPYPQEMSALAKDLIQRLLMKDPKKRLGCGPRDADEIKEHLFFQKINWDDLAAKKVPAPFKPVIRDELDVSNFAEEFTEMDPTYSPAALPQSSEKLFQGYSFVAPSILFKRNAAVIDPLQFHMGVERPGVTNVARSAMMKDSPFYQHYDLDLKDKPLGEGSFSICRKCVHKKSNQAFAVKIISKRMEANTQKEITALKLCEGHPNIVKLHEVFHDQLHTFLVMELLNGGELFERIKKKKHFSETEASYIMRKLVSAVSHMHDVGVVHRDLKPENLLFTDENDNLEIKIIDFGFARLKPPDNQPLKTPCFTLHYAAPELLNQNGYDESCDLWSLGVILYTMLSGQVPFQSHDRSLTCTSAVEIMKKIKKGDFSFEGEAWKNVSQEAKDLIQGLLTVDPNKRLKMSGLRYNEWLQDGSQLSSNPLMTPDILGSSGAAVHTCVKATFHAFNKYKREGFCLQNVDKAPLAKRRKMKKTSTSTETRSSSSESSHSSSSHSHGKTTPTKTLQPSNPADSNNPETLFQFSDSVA
# Chain of Glycogen synthase kinase-3 beta (Homo sapiens) (P49841 whole entry, looked up): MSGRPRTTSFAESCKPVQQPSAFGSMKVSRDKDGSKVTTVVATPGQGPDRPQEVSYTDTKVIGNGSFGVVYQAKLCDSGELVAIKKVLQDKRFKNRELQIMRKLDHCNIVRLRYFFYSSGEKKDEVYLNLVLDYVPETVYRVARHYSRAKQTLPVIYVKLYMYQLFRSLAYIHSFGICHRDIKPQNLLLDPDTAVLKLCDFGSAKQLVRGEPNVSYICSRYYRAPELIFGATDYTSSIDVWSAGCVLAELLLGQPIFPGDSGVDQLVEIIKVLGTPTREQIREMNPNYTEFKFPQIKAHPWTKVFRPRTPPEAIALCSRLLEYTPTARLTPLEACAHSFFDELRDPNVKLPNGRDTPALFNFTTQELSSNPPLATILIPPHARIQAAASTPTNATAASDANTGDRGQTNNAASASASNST
compound,measurement,setting,value
CCCCC(CC)COC(=O)CCCCCCCC(=O)OCC(CC)CCCC (stereo not given),AC50,[1],6.97 µM (active)
same,outcome,[2],inactive
Cc1ccc(-c2cc(C(F)(F)F)nn2-c2ccc(S(N)(=O)=O)cc2)cc1,outcome,[3],inactive
same,outcome,[4],inactive
same,outcome,[5],inactive
C#CC(O)C(CC)CCCC (stereo not given),outcome,[6],inactive
same,outcome,[4],inactive
CCN(CC)CCOc1ccc(C(=C(Cl)c2ccccc2)c2ccccc2)cc1,outcome,[3],inactive
same,outcome,[6],inactive
same,AC50,[7],33.6 µM (active)
same,AC50,[8],4.17 µM (active)
same,AC50,[9],19.8 µM (active)
CN(C)C(=O)NC1(c2ccccc2)CCN(CCC[C@]2(c3ccc(Cl)c(Cl)c3)CCCN(C(=O)c3ccccc3)C2)CC1,AC50,[3],5.89 µM (active)
same,outcome,[10],inactive
same,outcome,[11],inactive
same,outcome,[9],inactive
same,outcome,[12],inactive
same,outcome,[13],inactive
same,outcome,[14],inactive
CS(=O)(=O)c1ccc([C@@H](C[C@H]2CCC(=O)C2)C(=O)Nc2cnccn2)cc1Cl,outcome,[6],inactive
same,outcome,[12],inactive
same,AC50,[15],23.3 µM (active)
CCCCc1nc2cccnc2n1Cc1ccc(-c2ccccc2-c2nnn[nH]2)cc1,outcome,[6],inactive
same,AC50,[8],17.2 µM (active)
same,outcome,[12],inactive
same,AC50,[16],24.1 µM (active)
same,AC50,[17],22.9 µM (active)
same,AC50,[15],11.3 µM (active)
O=C(O)CN(CC(=O)O)CC(=O)O,outcome,[10],inactive
Cc1c(C)c2c(c(C)c1O)CCC(C)(COc1ccc(CC3SC(=O)NC3=O)cc1)O2 (stereo not given),outcome,[3],inactive
CN(C)CCCN(C)CCCN(C)C,AC50,[3],31.8 µM (active)
same,outcome,[4],inactive
O=C(NS(=O)(=O)/C=C/c1cccs1)c1ccc(F)cc1Br,outcome,[6],inactive
CC(C)(O)c1ccc(CNC(=O)c2cccnc2Oc2ccc(F)cc2)cc1,outcome,[1],inactive
same,outcome,[11],inactive
same,outcome,[15],inactive
Cc1cc(SC2=C(O)C[C@@](CCc3ccc(N)cc3)(C(C)C)OC2=O)c(C(C)(C)C)cc1CO,AC50,[3],7.01 µM (active)
same,outcome,[11],inactive
CCCC(=O)O,outcome,[10],inactive
O=C1c2c(O)cccc2Cc2cccc(O)c21,AC50,[1],4.55 µM (active)
same,outcome,[8],inactive
same,outcome,[18],inactive
same,AC50,[16],0.671 µM (active)
same,AC50,[4],20.3 µM (active)
same,AC50,[5],10.2 µM (active)
same,AC50,[17],8.87 µM (active)
COc1ccc(OC(F)(F)F)cc1CN[C@H]1CCCN[C@H]1c1ccccc1,AC50,[3],1.47 µM (active)
same,outcome,[10],inactive
same,outcome,[11],inactive
same,outcome,[13],inactive
same,outcome,[14],inactive
same,outcome,[15],inactive
O=C(O)CC(O)(CC(=O)O)C(=O)O,outcome,[7],inactive
same,outcome,[11],inactive
same,outcome,[19],inactive
same,outcome,[12],inactive
CN(C)CCCN1c2ccccc2Sc2ccc(Cl)cc21,AC50,[3],7.76 µM (active)
same,outcome,[6],inactive
CCCCCCCCCC[N+](C)(C)[O-],outcome,[6],inactive
CCCCCCCCCCCCCCOS(=O)(=O)O,AC50,[1],25.4 µM (active)
same,AC50,[17],26 µM (active)
CN(C)C(=O)NC1(c2ccccc2)CCN(CC[C@@]2(c3ccc(F)c(F)c3)CN(C(=O)c3ccccc3)CCO2)CC1,AC50,[3],19.1 µM (active)
same,outcome,[13],inactive
same,AC50,[15],40 µM (active)
Cc1occc(=O)c1O,outcome,[10],inactive
